Assay results published in PubChem BioAssay (Tox21).
Unmarked numbers belong to inactive results. The call rests on the fitted dose curve; in most records, active means well fitted activation curve with a large enough effect in the repeat runs; inconclusive means weak or mixed curves; inactive means flat fitted curve, though single readings scatter.

Assay: Caspase-3/7 induction in CHO-K1 cells by small molecules, qHTS assay (AID 1346980); further: nearly all actives have a fitted effect of over 15% in size
Settings: CHO-K1 caspase-3/7 induction, Caspase-Glo luminescence, 17 h; series mostly up to 92.4 µM; caspase-3/7 activation: at the top concentration
From the text: National Center for Advancing Translational Sciences [NCATS]
NIH Chemical Genomics Center [NCGC]
U.S. Environmental Protection Agency [EPA]
National Institutes of Environmental Health Sciences [NIEHS]
National Toxicology Program [NTP]
Apoptosis is a process of programmed cell death and plays a central role in the development of multicellular organisms. It is a highly regulated process and induces cell death by activating caspases, which are the members of cysteine aspartic acid-specific protease (caspase) family. Caspases involved in apoptosis are classified by their mechanism of action as initiator caspases (caspase-2, -8, -9 and -10) and executioner caspases (caspase-3, -6, and -7). Inhibition of apoptosis results in number of cancers, autoimmune diseases, inflammatory diseases and viral infection. To identify small molecule compounds that induce apoptosis, a homogeneous, luminescent Caspase-Glo 3/7 assay was used. Wild type CHO-K1 cells were used to screen Tox21 libraries for identifying caspase-3/7 activity inducers.
CHO-K1 cells were dispensed at 1,500 per well in 5uL of culture medium into white solid bottom 1536-well plates (Corning Life Sciences, Corning, NY) using a Multidrop Combi (Thermo Scientific, Waltham, MA) dispenser. The assay plates were incubated at 37 C and 5% CO2 for 5hr, and then 23nL of compounds dissolved in DMSO and positive control were transferred using a Pintool station (Wako, San Diego, CA). The assay plates were incubated at 37C and 5% CO2 for 17hr. For caspase-3/7 activity read, 4uL of Caspase-Glo 3/7 reagent (Promega Corporation, Madison, WI) was added to each well of the assay plates using Flying Reagent Dispenser (FRD, Aurora Discovery, San Diego, CA) and incubated the assay plates at room temperature for 30min. The luminescence signal was quantified using a ViewLux plate reader (Perkin Elmer, Shelton, CT).
On the % scale 0 is the no-effect control and ±100 the full control effect.

| SMILES | caspase-3/7 activation |
| --- | --- |
| C=CC(=O)NC(C)(C)C | -1.21% |
| COC(=O)c1cc(Cl)ccc1[N+](=O)[O-] | -0.0654% |
| CCC(CC)C(=O)O | -0.123% |
| CCCOC(C)=O | 0.127% |
| CCCCOC(=O)C(C)Oc1ccc(Oc2ccc(C(F)(F)F)cn2)cc1 (stereo not given) | -0.0384% |
| Cc1nc(C)c(C)nc1C | -1.58% |
| Cc1cc(SC2=C(O)C[C@@](CCc3ccc(N)cc3)(C(C)C)OC2=O)c(C(C)(C)C)cc1CO | 1.89% |
| Cc1c(Cl)cccc1[N+](=O)[O-] | 0.944% |
| CC1=C(C)C(=O)C(C(CCCCCC(=O)O)c2ccccc2)=C(C)C1=O (stereo not given) | 0.0515% [at 42.5 µM] |
| CCC[Si](OC)(OC)OC | -0.533% |
| O=C(O)c1cc(C(=O)O)cc([N+](=O)[O-])c1 | -0.179% |
| NC(=O)c1cc[n+](CC2=C(C(=O)[O-])N3C(=O)[C@@H](NC(=O)Cc4cccs4)[C@H]3SC2)cc1 | 0.164% [at 42.5 µM] |
| CC1=CC(=C(c2ccc(N)cc2)c2ccc(N)cc2)C=CC1=N | 1.62% [at 8.39 µM] |
| CO[C@@H]1COCC[C@@H]1N[C@@H]1CC[C@@](C(=O)N2CCc3ncc(C(F)(F)F)cc3C2)(C(C)C)C1 | -0.896% |
| CCCCCCCCNC | -0.117% |
| C=CC(C)(O)CC/C=C(/C)CCC=C(C)C (stereo not given) | 1.05% |
| Cc1ccc(S(=O)(=O)NC(=O)NC2CCCC2)cc1 | 0.331% [at 42.5 µM] |
| O=C(OCCCCCOC(=O)c1ccccc1)c1ccccc1 | 0.261% |
| O=Cc1ccc(Cl)c([N+](=O)[O-])c1 | -0.397% |
| O=C(Cl)c1ccc(F)c(Cl)c1 | -1.04% |

| SMILES | caspase-3/7 activation |
| --- | --- |
| O=C1OC(=O)C2CC=CCC12 (stereo not given) | -1.73% |
| C=CC(O)CCCCC (stereo not given) | 0.307% |
| NC(=O)c1ccccc1 | -0.706% |
| O=C(O)c1cc(C(=O)O)c(C(=O)O)cc1C(=O)O | -0.376% |
| Cc1ccc(NC=O)c(C)c1 | 0.191% |
| CC(O)CN (stereo not given) | -0.0074% |
| CC(C(=O)O)c1ccc(/C=C2\CCCCC2=O)cc1 (stereo not given) | -0.509% [at 42.5 µM] |
| S=c1[nH][nH]c(=S)s1 | -0.347% |
| O=c1[nH][nH]c2ccccc12 | 1.78% |
| CCCCC(CC)COCCC#N (stereo not given) | -0.416% |
| C[C@@H](O)[C@H]1C(=O)N2C(C(=O)O)=C(S[C@@H]3CN[C@H](CNS(N)(=O)=O)C3)[C@H](C)[C@H]12 | -0.412% [at 42.5 µM] |
| c1ccc(-c2ccc(-c3ccccc3)cc2)cc1 | -1.92% [at 19 µM] |
| O=C1CCCN1CCO | -0.507% |
| COc1cccc([C@H](O)C2CCN(CCc3ccc(F)cc3)CC2)c1OC | 0.575% |
| O=C(O)c1ccncc1 | 0.294% |
| COc1ccc(/C=C/S(=O)(=O)NC(=O)c2ccc(C)cc2Cl)cc1 | -0.194% |
| Clc1ccccc1-c1nc(-c2ccncc2)no1 | -5.76% [at 42.5 µM] |
| CCCCCCC/C=C/C=O | 0.253% |
| O=C(O)CNc1ccccc1 | -0.643% |
| CCCc1nc(C)c2c(=O)[nH]c(-c3cc(S(=O)(=O)N4CCN(CC)CC4)ccc3OCC)nn12 | 1.15% [at 42.5 µM] |
